Test results published in article PMC7862700, “An all-to-all approach to the identification of sequence-specific readers for epigenetic DNA modifications on cytosine”.

Target: CRX (Homo sapiens, UniProt O43186 1-299)
Experiment: DAPPL (digital affinity profiling via proximity ligation, sequencing); 10 mM Tris-HCl pH 7.5, 50 mM NaCl, 1 mM DTT, 4% glycerol, room temperature, 30 min; GST-TFs on glutathione beads, 16-mer random dsDNA library, 0.1% formaldehyde crosslink after washing; high values mean tight binding
Conditions: protein: recombinant; tags: N-terminal GST; dsDNA, one strand shown
Outline: (§1)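 The binding signal reported is, for every hexamer, its read frequency for a factor over its read frequency for the tag-only sample. Reads came from pools of yeast-expressed, GST-fused human transcription factors on glutathione beads, barcoded with DNA and mixed with that sample, which were incubated with 200 nmole of a random double-stranded 16-mer DNA library in Tris/NaCl/DTT/glycerol buffer at room temperature for 30 min. After washing, the pools were crosslinked with 0.1% formaldehyde, proximity-ligated with BsaI/T4 ligase for 1 h at 37 °C, PCR-amplified and sequenced on an Illumina NextSeq500.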

Sequence of CRX (O43186 whole entry): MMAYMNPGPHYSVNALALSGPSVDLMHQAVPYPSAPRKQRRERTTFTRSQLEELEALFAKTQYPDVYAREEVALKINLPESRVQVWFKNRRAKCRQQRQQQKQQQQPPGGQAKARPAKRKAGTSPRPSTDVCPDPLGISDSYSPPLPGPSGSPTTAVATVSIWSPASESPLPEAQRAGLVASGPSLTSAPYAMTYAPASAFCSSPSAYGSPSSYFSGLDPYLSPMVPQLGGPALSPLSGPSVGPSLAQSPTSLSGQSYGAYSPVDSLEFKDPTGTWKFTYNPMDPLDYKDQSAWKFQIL

| Sequence | binding signal |
| --- | --- |
| GCTAAG | 1.75 fold enrichment (6-mer frequency, TF over GST control) |
| GATTTA | 2.33 fold enrichment (6-mer frequency, TF over GST control) |
| TGGATA | 1.34 fold enrichment (6-mer frequency, TF over GST control) |
| ATAAGA | 1.97 fold enrichment (6-mer frequency, TF over GST control) |
| CTAGAA | 2.13 fold enrichment (6-mer frequency, TF over GST control) |
| TGAATC | 1.08 fold enrichment (6-mer frequency, TF over GST control) |
| GTAAGC | 1.51 fold enrichment (6-mer frequency, TF over GST control) |
| GATCTA | 1.41 fold enrichment (6-mer frequency, TF over GST control) |
| AGATCT | 1.33 fold enrichment (6-mer frequency, TF over GST control) |
| AGCTAG | 1 fold enrichment (6-mer frequency, TF over GST control) |
| TAAGGG | 1.49 fold enrichment (6-mer frequency, TF over GST control) |
| CTTAAG | 2.69 fold enrichment (6-mer frequency, TF over GST control) |
| TAAAGG | 1.56 fold enrichment (6-mer frequency, TF over GST control) |
| TGAAGA | 1 fold enrichment (6-mer frequency, TF over GST control) |
| TGATTA | 2.23 fold enrichment (6-mer frequency, TF over GST control) |
| TAGATA | 1.48 fold enrichment (6-mer frequency, TF over GST control) |
| TCGAGC | 1.01 fold enrichment (6-mer frequency, TF over GST control) |
| TGATAG | 1.01 fold enrichment (6-mer frequency, TF over GST control) |
| GGATCT | 1.15 fold enrichment (6-mer frequency, TF over GST control) |
| TTAGAT | 2.04 fold enrichment (6-mer frequency, TF over GST control) |
| TTGCCA | 1.06 fold enrichment (6-mer frequency, TF over GST control) |
| TCAATC | 1.33 fold enrichment (6-mer frequency, TF over GST control) |
| ATAAGT | 1.79 fold enrichment (6-mer frequency, TF over GST control) |
| TCTAGA | 2.19 fold enrichment (6-mer frequency, TF over GST control) |
| TAGACT | 1.27 fold enrichment (6-mer frequency, TF over GST control) |
| TTAAGA | 2.97 fold enrichment (6-mer frequency, TF over GST control) |
| GCTGGT | 1.05 fold enrichment (6-mer frequency, TF over GST control) |
| CGTTTA | 1.19 fold enrichment (6-mer frequency, TF over GST control) |
| GATCAA | 1.52 fold enrichment (6-mer frequency, TF over GST control) |
| TAAGCA | 1.7 fold enrichment (6-mer frequency, TF over GST control) |

Target: ETV1 (Homo sapiens, UniProt P50549 1-477)
Sequence (P50549 whole entry): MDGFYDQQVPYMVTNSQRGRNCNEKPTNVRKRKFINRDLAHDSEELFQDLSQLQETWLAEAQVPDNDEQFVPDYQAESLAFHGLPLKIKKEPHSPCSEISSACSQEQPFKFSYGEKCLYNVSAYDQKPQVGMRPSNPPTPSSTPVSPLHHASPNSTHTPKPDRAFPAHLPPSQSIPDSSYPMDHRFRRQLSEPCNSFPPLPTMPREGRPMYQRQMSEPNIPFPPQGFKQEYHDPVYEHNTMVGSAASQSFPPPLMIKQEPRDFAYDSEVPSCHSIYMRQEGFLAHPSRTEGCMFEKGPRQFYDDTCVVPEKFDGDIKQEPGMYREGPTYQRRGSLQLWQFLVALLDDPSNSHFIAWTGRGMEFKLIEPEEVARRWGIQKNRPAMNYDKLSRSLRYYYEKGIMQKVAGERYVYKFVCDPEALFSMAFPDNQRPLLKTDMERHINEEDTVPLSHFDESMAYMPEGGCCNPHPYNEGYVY
Experiment: as above
Conditions: protein: recombinant; tags: N-terminal GST; dsDNA, one strand shown
Outline: as §1

| Sequence | binding signal |
| --- | --- |
| GCTAAG | 1 fold enrichment (6-mer frequency, TF over GST control) |
| TGGATA | 1.09 fold enrichment (6-mer frequency, TF over GST control) |
| ATAAGA | 1.1 fold enrichment (6-mer frequency, TF over GST control) |
| TGAATC | 1.01 fold enrichment (6-mer frequency, TF over GST control) |
| GCTAGT | 1.02 fold enrichment (6-mer frequency, TF over GST control) |
| AGATCT | 1.1 fold enrichment (6-mer frequency, TF over GST control) |
| AGCTAG | 1.05 fold enrichment (6-mer frequency, TF over GST control) |
| TAAGGG | 1.05 fold enrichment (6-mer frequency, TF over GST control) |
| CTTAAG | 1.1 fold enrichment (6-mer frequency, TF over GST control) |
| TAAAGG | 1.03 fold enrichment (6-mer frequency, TF over GST control) |
| TGATTA | 1.09 fold enrichment (6-mer frequency, TF over GST control) |
| TAGATA | 1.06 fold enrichment (6-mer frequency, TF over GST control) |
| TCGAGC | 1.08 fold enrichment (6-mer frequency, TF over GST control) |
| CCCCAG | 1.11 fold enrichment (6-mer frequency, TF over GST control) |
| GTTCGC | 1.14 fold enrichment (6-mer frequency, TF over GST control) |
| GGATCT | 1.03 fold enrichment (6-mer frequency, TF over GST control) |
| TTGCCA | 1.06 fold enrichment (6-mer frequency, TF over GST control) |
| TCAATC | 1.04 fold enrichment (6-mer frequency, TF over GST control) |
| TCTAGA | 1.02 fold enrichment (6-mer frequency, TF over GST control) |
| TAGACT | 1.02 fold enrichment (6-mer frequency, TF over GST control) |
| GCTGGT | 1.02 fold enrichment (6-mer frequency, TF over GST control) |
| CGTTTA | 1.12 fold enrichment (6-mer frequency, TF over GST control) |
| GATCAA | 1.04 fold enrichment (6-mer frequency, TF over GST control) |
| CGTCTG | 1.12 fold enrichment (6-mer frequency, TF over GST control) |

Target: T1, ERF (Homo sapiens, UniProt P50548 1-548)
T1 sequence: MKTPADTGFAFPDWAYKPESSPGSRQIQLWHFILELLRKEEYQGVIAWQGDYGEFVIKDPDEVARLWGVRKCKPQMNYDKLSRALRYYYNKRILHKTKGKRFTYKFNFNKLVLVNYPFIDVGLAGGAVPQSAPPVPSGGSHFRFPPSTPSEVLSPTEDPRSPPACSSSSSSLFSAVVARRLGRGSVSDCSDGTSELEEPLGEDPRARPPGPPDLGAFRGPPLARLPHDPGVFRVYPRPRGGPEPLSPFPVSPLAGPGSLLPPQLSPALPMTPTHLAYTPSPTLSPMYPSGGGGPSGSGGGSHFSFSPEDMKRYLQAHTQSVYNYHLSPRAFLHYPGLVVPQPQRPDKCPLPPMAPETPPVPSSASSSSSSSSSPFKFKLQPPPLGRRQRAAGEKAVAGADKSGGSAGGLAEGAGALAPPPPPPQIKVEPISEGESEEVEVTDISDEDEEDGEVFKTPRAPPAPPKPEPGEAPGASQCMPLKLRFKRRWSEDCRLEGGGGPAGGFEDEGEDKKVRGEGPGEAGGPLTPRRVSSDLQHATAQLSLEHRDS
Experiment: as above
Conditions: protein: recombinant; tags: N-terminal GST; dsDNA, one strand shown
Outline: as §1

| Sequence | binding signal |
| --- | --- |
| ACCTAG | 1.06 fold enrichment (6-mer frequency, TF over GST control) |
| GATTTA | 1.02 fold enrichment (6-mer frequency, TF over GST control) |
